# Key:
# Conditions in all cases: concentration: 1 μM, replicates: in singlicate; n = 1
# TLK2 = test system: TLK2
# TNIK = test system: TNIK
# TNK1 = test system: TNK1
# TNK2 = test system: TNK2
# TNNI3K = test system: TNNI3K
# TRKA = test system: T1, TRKA
# T1 construct: gene NTRK1
# TRKB = test system: TRKB
# TRKC = test system: T2, TRKC
# T2 construct: gene NTRK3
# TRPM6 = test system: TRPM6
# TSSK1B = test system: TSSK1B
# 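Note: KINOMEscan kinase panel screen.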
Compound,%Inh (TLK2),%Inh (TNIK),%Inh (TNK1),%Inh (TNK2),%Inh (TNNI3K),%Inh (TRKA),%Inh (TRKB),%Inh (TRKC),%Inh (TRPM6),%Inh (TSSK1B)
Fc1ccc(-c2ncn(CCCN3CCOCC3)c2-c2ccccn2)cc1 [SB-211742],0%,0%,24%,0%,0%,0%,0%,0%,0%,0%
O=c1cc(N2CCOCC2)nc2n(Cc3cccc4ccccc34)ccn12 [GSK2333389],0%,0%,0%,6%,0%,0%,0%,19%,2%,13%
O=c1cc(N2CCOCC2)nc2n(Cc3cccc(Cl)c3Cl)c(C3CC3)nn12 [GSK2358994],0%,10%,0%,5%,0%,1%,0%,0%,0%,0%
CCCCCc1nc2c(N)ncnc2n1CCCCC [SKF-97255],20%,0%,19%,0%,0%,0%,0%,0%,13%,0%
COc1cc2c(cc1OC[C@@H](O)CO)ncc1c3ccc(C#N)cc3[nH]c21,0%,64%,36%,0%,0%,98.8%,90%,66%,0%,3%

# Source: paper PMC5540273 (PLoS ONE, 2017)
